Source: PubChem BioAssay
Active and inactive are the calls of the source. Unless noted, the rule behind the calls is not given here.

Tests used:
[1] = liver-stage malaria parasite load reduction – cell-based, known kinase inhibitor set, luminescence, hepatoma host viability (AID 624392); conditions: Plasmodium liver stage in hepatoma cells, luciferase luminescence, concentration not given here; liver cell % of control: measured here: host liver cell viability; parasite % of control: stronger effect = lower value;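 note: infected cells incubated roughly two days before readout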
[2] = altered dexamethasone sensitivity, NF-kB reporter, cell-based, luciferase, IL-1B stimulus (AID 624486); conditions: IL-1B + dexamethasone, luminescence; percent of negative control (+Dex): actives lie on both sides, concentration not given here; z-score: measured here: IL-1B alone, no Dex;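 for percent of negative control (+Dex): 100% = mean signal of vehicle control wells on the plate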
[3] = C. elegans survival during P. aeruginosa infection – whole organism (AID 651566);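 note: tested at 14 µM; sign flipped so higher z means a lower ratio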; conditions: C. elegans killed by P. aeruginosa, survival ratio
[4] = pro-inflammatory signaling induction in mouse macrophages – cell-based, murine, luminescence (AID 652131); conditions: murine macrophage pro-inflammatory reporter, stronger effect = higher value
[5] = target: Cellular tumor antigen p53 (Homo sapiens) (UniProt P04637); assay: GFP-p53 level modulators in HPV16+ cells – imaging, known kinase inhibitor set, EGFP/DsRed ratio (AID 1053116); conditions: GFP-p53 stability, stronger effect = higher value; EGFP object count: measured here: GFP-p53 positive objects count;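 note: cells exposed to compounds for 24 h at 37 °C before reading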
[6] = inducers of IRF3 signaling, differentiated THP-1 – cell-based, PMA-stimulated THP-1, luminescence (AID 1053176); conditions: PMA-differentiated THP-1, IRF3 reporter luminescence; stronger effect = higher value
[7] = MELAS cybrid and Rieske KO viability enhancers – cell-based, MELAS cybrids, Rieske KO mouse fibroblasts, CellTiter-Glo, primary screen (AID 1508586;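 active = mean z-score across replicates of 1.96 or higher in either the MELAS or the Rieske mutant cell line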;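 note: z relative to plate mean and SD of compound and empty wells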); conditions: low glucose
[8] = MELAS cybrid survival, CellTiter-Glo 48 h, stronger effect = higher value
[9] = Rieske KO mouse fibroblast survival, CellTiter-Glo 72 h

Chain of Cellular tumor antigen p53 (Homo sapiens) (P04637 whole entry, looked up): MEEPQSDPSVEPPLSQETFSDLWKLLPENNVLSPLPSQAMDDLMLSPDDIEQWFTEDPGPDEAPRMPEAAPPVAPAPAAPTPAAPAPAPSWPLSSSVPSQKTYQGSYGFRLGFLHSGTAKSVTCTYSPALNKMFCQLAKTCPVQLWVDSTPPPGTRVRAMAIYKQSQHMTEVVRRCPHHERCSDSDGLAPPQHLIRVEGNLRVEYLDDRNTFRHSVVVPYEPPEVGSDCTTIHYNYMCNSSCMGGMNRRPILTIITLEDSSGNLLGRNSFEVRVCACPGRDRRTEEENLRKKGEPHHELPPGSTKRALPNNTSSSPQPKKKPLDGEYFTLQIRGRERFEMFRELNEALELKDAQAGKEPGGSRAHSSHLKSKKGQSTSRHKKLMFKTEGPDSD

With `CCn1c(-c2nonc2N)nc2ccccc21` the liver cell % of control [1] was 97.5%, the parasite % of control [1] was 113% (inactive) and the percent of negative control (+Dex) [2] was 80% (inactive). The z-score [2] was -0.405, the z-score [3] was 0.585 (inactive) and the z-score [4] was 0.013 (inactive). The EGFP object count [5] was 3, the EGFP/DsRed ratio [5] was 0.0652 (inactive) and the fraction signal [6] was -0.0025 (inactive). The z-score [7, 8] was -0.294 (inactive) and the z-score [7, 9] was -0.443.

With `Oc1[nH]c2ccccc2c1C=Nc1ccc(-n2cncn2)cc1` the liver cell % of control [1] was 80.6%, the parasite % of control [1] was 240% (inactive) and the percent of negative control (+Dex) [2] was 142% (active). The z-score [2] was 4.13, the z-score [3] was -0.065 (inactive) and the z-score [4] was 3.17 (inactive). For the same compound, the EGFP object count [5] was 8.5, the EGFP/DsRed ratio [5] was 0.377 (inactive) and the fraction signal [6] was -0.0045 (inactive). The z-score [7, 8] was 0.931 (inactive) and the z-score [7, 9] was -0.448.

With `Fc1ccc(-c2ncn(C3CCNCC3)c2-c2ccnc(Oc3ccc4c(c3)OCO4)n2)cc1` the liver cell % of control [1] was 71.9%, the parasite % of control [1] was 187% (inactive) and the percent of negative control (+Dex) [2] was 107% (inactive). For the same compound, the z-score [2] was 0.635, the z-score [3] was 0.22 (inactive) and the z-score [4] was 0.062 (inactive). For the same compound, the EGFP object count [5] was 6.5, the EGFP/DsRed ratio [5] was 0.159 (inactive) and the fraction signal [6] was -0.0065 (inactive). The z-score [7, 8] was -0.249 (inactive) and the z-score [7, 9] was -0.36.

With `CNC(=O)c1cncc(/C=C/c2ccccc2C)c1` the liver cell % of control [1] was 170%, the parasite % of control [1] was 27.9% (inactive) and the percent of negative control (+Dex) [2] was 108% (inactive). For the same compound, the z-score [2] was -0.24, the z-score [3] was 0.255 (inactive) and the z-score [4] was 0.604 (inactive). The EGFP object count [5] was 4, the EGFP/DsRed ratio [5] was 0.0734 (inactive) and the fraction signal [6] was 0.0395 (inactive). The z-score [7, 8] was 0.836 (inactive) and the z-score [7, 9] was -0.131.

In the case of `CNC(=O)c1ncccc1Nc1nc(Nc2cc3c(cc2OC)CCCN3C(=O)CN(C)C)nc2[nH]ccc12`, the liver cell % of control [1] is reported as 91.6%, the parasite % of control [1] is reported as 670% (inactive) and the percent of negative control (+Dex) [2] is reported as 99.5% (inactive). For the same compound, the z-score [2] was 0.22, the z-score [3] was 0.02 (inactive) and the z-score [4] was 0.337 (inactive). For the same compound, the EGFP object count [5] was 3, the EGFP/DsRed ratio [5] was 0.0957 (inactive) and the fraction signal [6] was -0.01 (inactive). The z-score [7, 8] was 6.01 (active) and the z-score [7, 9] was 11.9.

With `FC(F)(F)CNc1nccc(-c2cnn3ncccc23)n1` the liver cell % of control [1] was 95.3%, the parasite % of control [1] was 264% (inactive) and the percent of negative control (+Dex) [2] was 33.5% (active). For the same compound, the z-score [2] was -6.74, the z-score [3] was -1.18 (inactive) and the z-score [4] was -1.22 (inactive). For the same compound, the EGFP object count [5] was 2, the EGFP/DsRed ratio [5] was 0.0558 (inactive) and the fraction signal [6] was -0.0105 (inactive). The z-score [7, 8] was 0.365 (inactive) and the z-score [7, 9] was -0.533.
